# Experimental data: PubChem BioAssay (EPA / NIEHS)
# Values joined by “and” are separate entries in the source; they are usually repeats but may differ in a detail not shown here. Identical values can stand only once. Records with an inconclusive call do not appear. A structure can be active in one record and inactive in another. Active and inactive are the calls of the source. Rule for the calls, unless noted: active = hit-call score of the fitted dose curve at least 0.9, where 1 is the maximum; inactive = score below 0.9.
# What was measured:
# [1] = read-out: CD69, CD69 (gene 969); test: BSK_LPS_CD69: BioMAP Diversity Plus: LPS Assay for CD69 Biomarker Activity (AID 2284303); settings: primary human HUVEC with PBMC
# Summary of the method: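 Human umbilical vein endothelial cells co-cultured with PBMC under LPS stimulation, chemical exposure 24 h; cell-surface CD69 measured by ELISA and fitted in the positive direction versus DMSO.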
# [2] = IUF_NPC2a_radial_glia_migration_72hr: Leibniz Research Institute for Environmental Medicine (IUF) 72-hour Neural Progenitor Cell Migration Assay for Radial Glia Migration (NPC2a) (AID 2284299)
# Summary of the method: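 Primary hNPC spheres, fetal brain GW 16-19, on PDL/laminin; DMEM/F12 3:1 + 1% N2. Compound dosed day 0, 7 conc. + SC, half-medium refresh day 3. 72 h brightfield, migration distance core-to-front (um), 4 directions averaged.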
# [3] = IUF_NPC2b_neuronal_migration_120hr: Leibniz Research Institute for Environmental Medicine (IUF) 120-hour Neural Progenitor Cell Migration Assay for Neuron Migration (NPC2b) (AID 2284300)
# Summary of the method: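 Read-out is mean distance from sphere edge to each TUBB3-positive neuron at 120 h, expressed relative to radial glia migration distance and to DMSO baseline. Single 0.3 mm human NPC spheres differentiated on laminin under continuous compound exposure.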
# [4] = IUF_NPC3_neuronal_differentiation_120hr: Leibniz Research Institute for Environmental Medicine (IUF) 120-hour Neuronal Differentiation Assay (NPC3) (AID 2284301)
# Summary of the method: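 Human fetal (GW 16-19) neural progenitor spheres (0.3 mm) plated on poly-D-lysine/laminin in N2 differentiation medium, exposed 120 h at 37C with half-medium renewal day 3; 7 concentrations. TUBB3+ cells as % of Hoechst nuclei, CNN-identified; DMSO baseline.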
# [5] = IUF_NPC4_neurite_length_120hr: Leibniz Research Institute for Environmental Medicine (IUF) 120-hour Neuronal Morphology Assay for Neurite Length (NPC4) (AID 2284302)
# Summary of the method: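 Human fetal neural progenitor spheres (0.3 mm) plated on poly-D-lysine/laminin in N2 differentiation medium, exposed from day 0 for 120 h with half-medium refresh at day 3, 37C. Mean neurite length (um) of TUBB3-positive neurons from skeletonized immunostaining images; DMSO ≤0.1%.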
# [6] = IUF_NPC5_oligodendrocyte_differentiation_120hr: Leibniz Research Institute for Environmental Medicine (IUF) 120-hour Oligodendrocyte Differentiation Assay (NPC5) (AID 2284304; active = hit-call score of the fitted dose curve at least 0.9, where 1 is the maximum;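 note: primary human fetal neural progenitor spheres plated to migrate and differentiate; share of O4-positive cells among Hoechst nuclei found by CNN image analysis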)
# Summary of the method: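 Oligodendrocyte differentiation was scored after 120 h as the O4-positive share of Hoechst-stained nuclei across the neurosphere migration area, using a trained convolutional neural network on high-content fluorescence images. Human fetal neural progenitor spheres were dosed from day 0, normalised to DMSO.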
# [7] = IUF_NPC4_neurite_area_120hr: Leibniz Research Institute for Environmental Medicine (IUF) 120-hour Neuronal Morphology Assay for Neurite Area (NPC4) (AID 2284305; active = hit-call score of the fitted dose curve at least 0.9, where 1 is the maximum)
# Summary of the method: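 Human fetal neural progenitor spheres (0.3 mm) plated on poly-D-lysine/laminin in N2 differentiation medium, exposed 120 h (7 concentrations, DMSO ≤0.1%, half-medium refresh day 3). Fixed, TUBB3 immunostained; mean neurite area per neuron by Omnisphero skeletonization.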
# [8] = IUF_NPC2-5_cytotoxicity_72hr: Cytotoxicity Assessment at 72 hours in the Leibniz Research Institute for Environmental Medicine (IUF) Neural Progenitor Cell Migration and Differentiation Assay for Cytotoxicity (NPC2-5) (AID 2284306; active = hit-call score of the fitted dose curve at least 0.9, where 1 is the maximum;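 note: LDH release into supernatant measured by resorufin fluorescence marking membrane damage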)
# Summary of the method: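 Human fetal primary neural progenitor spheres (0.3 mm) plated on poly-D-lysine/laminin in N2 differentiation medium, exposed from day 0 at 37C. LDH-dependent resazurin-to-resorufin fluorescence in supernatant at 72 h; 7 concentrations, DMSO at most 0.1%.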
# [9] = IUF_NPC2-5_cytotoxicity_120hr: Cytotoxicity Assessment at 120 hours in the Leibniz Research Institute for Environmental Medicine (IUF) Neural Progenitor Cell Migration and Differentiation Assay (NPC2-5) (AID 2284307; active = hit-call score of the fitted dose curve at least 0.9, where 1 is the maximum;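 note: LDH released into supernatant as membrane damage marker via resorufin fluorescence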)
# Summary of the method: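 Sphere plating starts differentiation and exposure together at day 0. Compound solution is half-replaced on day 3. At 120 h, medium supernatant is taken for an LDH membrane-integrity read based on resazurin reduction to resorufin fluorescence.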
# [10] = IUF_NPC2-5_cell_number_120hr: Cell Number Assessment at 120 hours in the Leibniz Research Institute for Environmental Medicine (IUF) Neural Progenitor Cell Migration and Differentiation Assay (NPC2-5) (AID 2284308);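 note: count of Hoechst-stained nuclei in migration zone around plated human neural progenitor spheres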
# Summary of the method: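 hNPC spheres, one per well, PDL/laminin, N2 medium, 37C, 5% CO2. Dosing day 0 → half-medium change with fresh compound day 3 → fix 120 h. Readout: Hoechst+ nuclei count, migration area; 7 concentrations plus solvent control.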
structure (smiles),measurement,setting,value
O=C(O)CCC(F)(F)C(F)(F)C(F)(F)C(F)(F)C(F)(F)F,AC50,[1],5.95 µM (active)
same,outcome,[1],inactive
O=P(O)(O)CCC(F)(F)C(F)(F)C(F)(F)C(F)(F)C(F)(F)C(F)(F)C(F)(F)C(F)(F)F,outcome,[1],inactive
O=S(=O)(O)C(F)(F)C(F)(F)C(F)(F)C(F)(F)C(F)(F)C(F)(F)C(F)(F)C(F)(F)C(F)(F)C(F)(F)F,AC50,[1],14.6 µM (active) and 3.91 µM (active)
CC(C)c1c(C(=O)Nc2ccccc2)c(-c2ccccc2)c(-c2ccc(F)cc2)n1CC[C@@H](O)C[C@@H](O)CC(=O)O,outcome,[2],inactive
same,outcome,[3],inactive
same,outcome,[4],inactive
same,outcome,[5],inactive
same,outcome,[6],inactive
same,outcome,[7],inactive
same,AC50,[8],2540 nM (active)
same,AC50,[9],1750 nM (active)
same,outcome,[10],inactive
O=P(O)(O)CCC(F)(F)C(F)(F)C(F)(F)C(F)(F)C(F)(F)C(F)(F)F,outcome,[1],inactive
Oc1ccc(Cc2ccccc2O)cc1,outcome,[1],inactive
